According to PubChem BioAssay (NCI):
Compounds without any hit were thinned out: in the full panel of roughly 83,000, 20% have a hit.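 Single-concentration screen, 48 h exposure, 96-well plates. Endpoint: percent growth. Below 10 = active.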 Active and inactive are the calls of the source.

Legend:
Test in all cases: NCI-60 one-dose screen, 48 h (100 = growth as untreated, 0 = no growth, -100 = all killed)
Conditions in all cases: 10 µM unless noted
EKVX NSCLC = system: EKVX NSCLC
SN12C renal = system: SN12C renal
UO-31 renal = system: UO-31 renal
TK-10 renal = system: TK-10 renal
ACHN renal = system: ACHN renal
CAKI-1 renal = system: CAKI-1 renal
A498 renal = system: A498 renal
CCRF-CEM leukemia = system: CCRF-CEM leukemia
MOLT-4 leukemia = system: MOLT-4 leukemia
SR leukemia = system: SR leukemia

Measured: growth

Cn1cc([C@@H]2Nc3ccc4[nH]ncc4c3[C@H]3[C@H]4CCC(C4)[C@H]32)c(C(F)(F)F)n1
active: A498 renal 8.35%
inactive: EKVX NSCLC 67.1% | SN12C renal 50.6% | UO-31 renal 49.6% | TK-10 renal 65.6% | ACHN renal 50.5% | CAKI-1 renal 35.3% | CCRF-CEM leukemia 27.6% | MOLT-4 leukemia 29.4%

Cc1c(C(=O)OCCO)cc(-c2ccc(Cl)cc2)n1-c1ccc(Cl)cc1Cl
inactive: EKVX NSCLC 63.8% | SN12C renal 61.1% | UO-31 renal 69.4% | TK-10 renal 101% | ACHN renal 71.4% | CAKI-1 renal 63.6% | A498 renal 77.3% | CCRF-CEM leukemia 65.4% | MOLT-4 leukemia 49.8%

O=c1oc2ccc(Br)cc2c(=O)n1-c1ccc(F)cc1F
inactive: EKVX NSCLC 39% | TK-10 renal 11.6% | CCRF-CEM leukemia 14.1% | MOLT-4 leukemia 17.5%
active: SN12C renal 6.17% | UO-31 renal 3.24% | ACHN renal 4.95% | CAKI-1 renal -16.6% | A498 renal -39%

Nc1ccc(-c2nn3c(CCC(=O)c4nc5ncccc5[nH]4)nnc3s2)c(O)c1
inactive: EKVX NSCLC 98% | SN12C renal 87.8% | UO-31 renal 68.7% | TK-10 renal 144% | ACHN renal 90.5% | CAKI-1 renal 70.1% | A498 renal 75.3% | CCRF-CEM leukemia 94.1% | MOLT-4 leukemia 82.8%

COc1cc(/C=C/C(=O)c2c(C)nc3ccccc3c2/C=C/c2ccccc2)cc(OC)c1OC
active: ACHN renal -27.4% | CCRF-CEM leukemia 4.76% | MOLT-4 leukemia -0.744%
inactive: EKVX NSCLC 26.9% | SN12C renal 11.1% | UO-31 renal 27.4% | TK-10 renal 10.1% | CAKI-1 renal 30.8% | A498 renal 40.6%

O=c1oc2ccc(F)cc2c(=O)n1-c1ccc(I)cc1F
active: EKVX NSCLC 9.58% | SN12C renal -3.72% | UO-31 renal 2.62% | TK-10 renal 0.748% | ACHN renal 1.58% | CAKI-1 renal -19.2% | A498 renal -61.4% | MOLT-4 leukemia -0.279%
inactive: CCRF-CEM leukemia 12%

O=C(Nc1ccc(Cl)cc1F)c1cc(F)ccc1O
inactive: TK-10 renal 14%
active: EKVX NSCLC 8.76% | SN12C renal 3.23% | UO-31 renal 5.66% | ACHN renal 3.61% | CAKI-1 renal -14.3% | A498 renal -55.6% | CCRF-CEM leukemia 8.63% | MOLT-4 leukemia -13.3%

COc1c(B(O)O)cccc1-c1nc2ccc3[nH]ncc3c2c2c1C1CCC2C1 (stereo not drawn)
active: CAKI-1 renal 1.43%
inactive: EKVX NSCLC 101% | SN12C renal 59.8% | UO-31 renal 29.3% | TK-10 renal 44.2% | ACHN renal 63.2% | A498 renal 87.2% | CCRF-CEM leukemia 20.5% | MOLT-4 leukemia 52.8%

COc1cc(/C=C/C(=O)N2c3ccccc3CC2C)c(OC)c2c1OCO2 (stereo not drawn)
inactive: EKVX NSCLC 87.7% | SN12C renal 97.1% | UO-31 renal 77.9% | TK-10 renal 96% | ACHN renal 95.7% | CAKI-1 renal 101% | A498 renal 69.1% | CCRF-CEM leukemia 94.6% | MOLT-4 leukemia 84.6% | SR leukemia 102%

O=c1oc2ccc(I)cc2c(=O)n1-c1ccc(F)cc1F
inactive: EKVX NSCLC 59.2% | SN12C renal 10.9% | TK-10 renal 11.6% | ACHN renal 19.6% | CCRF-CEM leukemia 17.2% | MOLT-4 leukemia 13.8%
active: UO-31 renal 7.61% | CAKI-1 renal -17.5% | A498 renal -43.9%

COc1cc(/C=C2\CN(C)C/C(=C\c3cc(CN4CCCC4)c(O)c(OC)c3)C2=O)cc(CN2CCCC2)c1O
inactive: EKVX NSCLC 83.9% | SN12C renal 53.6% | UO-31 renal 80.7% | TK-10 renal 101% | ACHN renal 79% | CAKI-1 renal 99.6% | A498 renal 98.2% | CCRF-CEM leukemia 34.1% | MOLT-4 leukemia 57.6% | SR leukemia 38.7%

Clc1ccc(Oc2ccc(Nc3ncnc4onc(-c5ccccc5)c34)cc2)c(Cl)c1
inactive: EKVX NSCLC 103% | SN12C renal 94% | UO-31 renal 67% | TK-10 renal 105% | ACHN renal 105% | CAKI-1 renal 90.6% | A498 renal 103% | CCRF-CEM leukemia 98.1% | MOLT-4 leukemia 89.8% | SR leukemia 80.6%

COc1ccc2c(c1)C=C1CSCC3=Cc4cc(OC)ccc4OC13O2
active: A498 renal 4.68%
inactive: EKVX NSCLC 40.3% | SN12C renal 28.2% | UO-31 renal 44.5% | TK-10 renal 60.7% | ACHN renal 32.5% | CAKI-1 renal 37.1% | CCRF-CEM leukemia 16.1% | MOLT-4 leukemia 14.3% | SR leukemia 27%

O=C1NC(=S)NC(=O)C1=Cc1cn(Cc2cn(Cc3cccc4ccccc34)nn2)c2ccccc12
inactive: EKVX NSCLC 96.4% | SN12C renal 94.4% | UO-31 renal 67.7% | TK-10 renal 134% | ACHN renal 96% | CAKI-1 renal 80.3% | A498 renal 83.7% | CCRF-CEM leukemia 98.7% | MOLT-4 leukemia 96.2%

COC(=O)c1ccc(NC(=O)CSc2nc3ccccc3c(=O)n2-c2ccccc2)cc1
inactive: EKVX NSCLC 117% | SN12C renal 104% | UO-31 renal 86.4% | TK-10 renal 103% | ACHN renal 103% | CAKI-1 renal 91.5% | A498 renal 96.7% | CCRF-CEM leukemia 92.8% | MOLT-4 leukemia 88% | SR leukemia 88.9%

O=C(Nc1ccc(Br)cc1F)c1cc(I)ccc1O
inactive: EKVX NSCLC 43.8% | TK-10 renal 12.9% | CCRF-CEM leukemia 11.9%
active: SN12C renal 5.88% | UO-31 renal 2.04% | ACHN renal 6.1% | CAKI-1 renal -16.8% | A498 renal -40.9% | MOLT-4 leukemia 6.68%

O=C(CCc1nnc2sc(-c3ccc(Cl)cc3Cl)nn12)c1nc2ncccc2[nH]1
active: EKVX NSCLC -26.2% | SN12C renal -7.29% | UO-31 renal -82% | TK-10 renal -31.6% | ACHN renal -48% | CAKI-1 renal -15.7% | A498 renal -68.6% | CCRF-CEM leukemia 6.98% | MOLT-4 leukemia 5.44%

O=C(/C=C/c1ccc(Cl)cc1)c1ccc(Nc2nc(NCCO)nc(N3CCOCC3)n2)cc1
inactive: EKVX NSCLC 94% | SN12C renal 88.4% | UO-31 renal 56% | TK-10 renal 111% | ACHN renal 82.5% | CAKI-1 renal 77.6% | A498 renal 92.6% | CCRF-CEM leukemia 82.8% | MOLT-4 leukemia 71.3% | SR leukemia 19.8%

NCCOc1ncccc1/C=C1\c2ccccc2-c2ccc(F)cc21
inactive: EKVX NSCLC 51.9% | TK-10 renal 22.4% | CAKI-1 renal 12.8% | A498 renal 18.9%
active: SN12C renal 2.42% | UO-31 renal -17.5% | ACHN renal -20.8% | CCRF-CEM leukemia 6.8% | MOLT-4 leukemia 2.25% | SR leukemia 9%

COc1ccc(/C=C/C(=O)c2c(C)nc3ccccc3c2/C=C/c2ccccc2)c(OC)c1
inactive: EKVX NSCLC 76.9% | SN12C renal 84.3% | UO-31 renal 61.4% | TK-10 renal 123% | ACHN renal 79.5% | CAKI-1 renal 55.9% | A498 renal 97.3% | CCRF-CEM leukemia 76.5% | MOLT-4 leukemia 48.6%

COc1cccc2c1C=C1CCCCC3=Cc4c(OC)cccc4OC13O2
inactive: EKVX NSCLC 60.5% | SN12C renal 49.5% | UO-31 renal 44.5% | TK-10 renal 74.7% | ACHN renal 38.7% | CAKI-1 renal 47.8% | A498 renal 35.9% | CCRF-CEM leukemia 27.9% | MOLT-4 leukemia 29.1% | SR leukemia 28.6%

Fc1ccc(Oc2ccc(Nc3ncnc4onc(-c5ccccc5)c34)cc2)cc1
inactive: EKVX NSCLC 98.9% | SN12C renal 84.1% | UO-31 renal 52.3% | TK-10 renal 102% | ACHN renal 99.8% | CAKI-1 renal 93.5% | A498 renal 67% | CCRF-CEM leukemia 62.9% | MOLT-4 leukemia 88.7% | SR leukemia 102%

O=C(Nc1ccc(Cl)cc1F)c1cc(Br)ccc1O
active: EKVX NSCLC 9.24% | SN12C renal 1.01% | UO-31 renal 5.96% | TK-10 renal 5.64% | ACHN renal 2.84% | CAKI-1 renal -10.7% | A498 renal -62.9% | MOLT-4 leukemia 0.561%
inactive: CCRF-CEM leukemia 15.1%

O=C1c2cc(Br)ccc2Oc2cc([N+](=O)[O-])ccc2N1c1ccc(I)cc1F
inactive: EKVX NSCLC 91.9% | SN12C renal 94.2% | UO-31 renal 73% | TK-10 renal 112% | ACHN renal 99.7% | CAKI-1 renal 84.9% | A498 renal 98.9% | CCRF-CEM leukemia 96.8% | MOLT-4 leukemia 85%

CCOC(=O)c1c(C=O)nc2ccccc2c1/C=C/c1ccc(Cl)cc1
inactive: EKVX NSCLC 81.6% | SN12C renal 96.7% | UO-31 renal 72.7% | TK-10 renal 122% | ACHN renal 89.1% | CAKI-1 renal 89.6% | A498 renal 103% | CCRF-CEM leukemia 76.6% | MOLT-4 leukemia 78.9%

CC(C)C[C@H](C(=O)N[C@H](C(N)=O)C(C)C)N1CC=CCN(OCc2ccccc2)S1(=O)=O
inactive: EKVX NSCLC 114% [2.5 µM] | SN12C renal 94.9% [2.5 µM] | UO-31 renal 83.6% [2.5 µM] | TK-10 renal 102% [2.5 µM] | ACHN renal 97.8% [2.5 µM] | CAKI-1 renal 99.4% [2.5 µM] | A498 renal 108% [2.5 µM] | CCRF-CEM leukemia 92.4% [2.5 µM] | MOLT-4 leukemia 82.5% [2.5 µM] | SR leukemia 93.4% [2.5 µM]

NS(=O)(=O)c1ccc(CCN=C=S)cc1
inactive: EKVX NSCLC 99.9% | SN12C renal 28.6% | CAKI-1 renal 21.8% | A498 renal 79.8% | CCRF-CEM leukemia 10.4% | MOLT-4 leukemia 16.3%
active: UO-31 renal -41.9% | TK-10 renal -4.75% | ACHN renal -70.7% | SR leukemia 9.82%

COc1ccc(-n2c(C(O)c3ccccc3)nn(CN3CCOCC3)c2=S)cc1 (stereo not drawn)
inactive: EKVX NSCLC 111% | SN12C renal 91% | UO-31 renal 77.5% | TK-10 renal 119% | ACHN renal 88.6% | CAKI-1 renal 97% | A498 renal 115% | CCRF-CEM leukemia 96.6% | MOLT-4 leukemia 123% | SR leukemia 193%

COc1ccc(/C=C/C(=O)c2c(C)nc3ccccc3c2/C=C/c2ccccc2)cc1O
inactive: EKVX NSCLC 90.3% | SN12C renal 62.2% | UO-31 renal 53.3% | TK-10 renal 125% | ACHN renal 62.2% | CAKI-1 renal 52.6% | A498 renal 106% | CCRF-CEM leukemia 32.2% | MOLT-4 leukemia 29.9%
